ALOX15B inhib = qHTS Assay for Inhibitors of 15-hLO-2 (15-human lipoxygenase 2); Potency, µM (highest dose often 57.1 µM), without a hit: at the top dose activity change, negative = inhibition, hits mostly inhibitors; purified 15hLO-2, xylenol orange hydroperoxide absorbance; Polyunsaturated fatty acid lipoxygenase ALOX15B (Homo sapiens), O15296; actives 0.56% (n = 110,000); note: potency is the fitted concentration of half-maximal effect; nearly all actives have a fitted effect of over 60% in size
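Purified human 15hLO-2 (50 nM final) preincubated with compounds 15 min at room temperature in 25 mM Hepes pH 7.5, 0.01% Triton X-100, then 45 uM arachidonic acid added for 90 min; hydroperoxide detected via ferrous/xylenol orange, 573/405 nm absorbance ratio.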
12-hLO inh = qHTS Assay for Inhibitors of 12-hLO (12-human lipoxygenase) | actives 0.12% (n = 150,000) | Potency, µM (doses to about 57.1 µM), inactives show at the highest dose activity change, negative = inhibition, usual class: inhibitors | purified 12-hLO, xylenol orange hydroperoxide absorbance; note: potency is the fitted concentration of half-maximal effect; nearly all actives have a fitted effect of over 55% in size
Target sequence (P18054 whole entry, looked up): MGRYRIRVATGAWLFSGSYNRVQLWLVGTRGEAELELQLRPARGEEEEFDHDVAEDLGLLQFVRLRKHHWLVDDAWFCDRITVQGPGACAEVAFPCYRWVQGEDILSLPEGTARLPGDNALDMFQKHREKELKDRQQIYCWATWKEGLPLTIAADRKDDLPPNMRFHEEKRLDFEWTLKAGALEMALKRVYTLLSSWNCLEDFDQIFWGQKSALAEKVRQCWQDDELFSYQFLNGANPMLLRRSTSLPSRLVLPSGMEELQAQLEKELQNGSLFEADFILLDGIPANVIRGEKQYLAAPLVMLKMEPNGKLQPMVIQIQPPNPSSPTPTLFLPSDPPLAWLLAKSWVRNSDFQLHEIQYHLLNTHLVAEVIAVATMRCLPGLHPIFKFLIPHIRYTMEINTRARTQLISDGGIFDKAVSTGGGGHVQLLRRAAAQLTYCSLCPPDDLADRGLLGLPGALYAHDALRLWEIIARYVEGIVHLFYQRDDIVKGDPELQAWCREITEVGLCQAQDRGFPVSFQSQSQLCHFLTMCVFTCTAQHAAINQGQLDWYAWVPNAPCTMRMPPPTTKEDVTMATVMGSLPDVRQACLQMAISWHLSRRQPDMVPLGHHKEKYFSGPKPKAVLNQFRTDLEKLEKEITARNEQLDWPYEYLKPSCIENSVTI
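Xylenol orange chromogenic assay: hydroperoxide from 12hLO oxidises Fe(II), giving red-shifted Fe(III)-XO absorbance. Conditions: 150 nM enzyme, 40 uM arachidonic acid, 25 mM Hepes pH 7.0, 0.01% Triton X-100, 30 min, room temperature.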
PNC assembly inh = High Content Assay for Compounds that inhibit the Assembly of the Perinucleolar Compartment; actives 3.1% (n = 140,000); AID 2417, 2010; PC3M PTB-GFP, PNC prevalence imaging, 16 h; hits give low values; activity change (PNC), negative = inhibition, % at 10 µM;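 active = readout at or below -70, meaning at least 70% loss of cells showing the perinucleolar compartment, a nuclear body marking cancer cells; inconclusive = readout between -30 and a set limit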;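 note: plate controls were DMSO wells for no effect and camptothecin positive control wells for full effect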
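PC3M cells stably expressing PTB-GFP, 750–1000 cells/well, treated 16 h at 37 °C with compound (23 nl of library stock), in duplicate. After paraformaldehyde fixation and Hoechst stain, imaged at 20x; PNC prevalence scored by image analysis.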
Numbers without * were called inactive; ? = inconclusive; nt = no result shown; [ ] = another dose, or the depositor's remark. Shown are actives, neighbours in structure and some others; about 3.2% of the full set was active somewhere. Unless noted, calls come from the whole dose curve; as a rule, active = well fitted curve in the direction sought with a large enough effect; inconclusive = small, poorly fitted or top-dose-only effect, or another doubt; inactive = no such curve, though single readings can be large; an effect the other way counts as inactive or inconclusive. Unless noted, % is set by controls: 0 for no effect and ±100 for the full control effect.

SMILES	ALOX15B inhib	12-hLO inh	PNC assembly inh
COC(=O)c1ccccc1S(=O)(=O)N1CCc2nc(-c3ccccc3)c3c(c2C1)CO[C@@H](C)C3	nt	1.4%[11.4 µM]	nt
CC1(C)CC(=O)C2=C(C1)N=C1SCCC(=O)N1C2c1ccccc1 (stereo unspecified)	-4.7%	-6.8%	?
CCC(C)NC(=O)COc1ccccc1[N+](=O)[O-] (stereo unspecified)	nt	2.2%	?
O=S(=O)(c1cccc(C(F)(F)F)c1)N1CCN(C(=S)NCc2ccco2)CC1	nt	-3.6%	-108.7*
CC1(C)S[C@H]2C(NC(=O)[C@@H](N)c3ccc(O)cc3)C(=O)N2[C@@H]1C(=O)O (stereo partly specified)	-7.7%	-0.9%	nt
CCOc1ncccc1C(=O)Oc1ccc2c(c1)OCO2	-0.4%	2.5%	4.4
Cc1cccc(OCc2n[nH]c(=S)o2)c1	-5.2%	-6.1%	-81.7*
Oc1cccc(Nc2ccccc2)c1	-25.5%	-3.1%	nt
COC(=O)c1ccc(Cl)cc1NC(=O)/C=C/c1ccc(C)o1	nt	-1.3%	-123.8*
CCOc1cc(C(=O)NCCCn2ccnc2)cc(OCC)c1OCC	nt	1.2%	83.3
COc1ccc(Cc2nnc(N/N=C/c3ccc(O)cc3O)[nH]c2=O)cc1OC	nt	-21.3%	-25.0
O=C(CCc1ccccc1)NC(NC(=S)Nc1ccc(Br)cc1)C(Cl)(Cl)Cl (stereo unspecified)	-8.0%	-9.3%	?
CCCCCCC1CC(CC(=O)Nc2ccc([N+](=O)[O-])cc2)C(=O)O1 (stereo unspecified)	nt	0.8%	-103.5*
COc1cccc(C2CC(c3c(Cl)cccc3Cl)n3nc(N)nc3N2)c1 (stereo unspecified)	5.8%	3.4%	?
CCOc1nc(NCCO)nc(NCCC2=CCCCC2)n1	nt	3.0%	-100.0*
O=C(NCc1cccs1)C1CCCN(c2ncccn2)C1 (stereo unspecified)	1.3%	3.2%	-86.0*
Cc1cccc(N(CC(=O)Nc2ccc(CC#N)cc2)S(C)(=O)=O)c1	-2.1%	1.3%	-84.2*
CCOC(=O)c1c(C)nc2c(C#N)cnn2c1C	-1.6%	3.4%	26.0
CCC(OC(=O)c1cccs1)C(=O)NCc1ccco1 (stereo unspecified)	-0.7%	5.5%	-101.1*
CC(=O)Nc1cccc(OCC(=O)Nc2ccc(F)cc2)c1	-3.3%	-1.6%	25.2
CCCc1nc2ccc(NC(=O)c3ccco3)cc2c(=O)n1Cc1ccc(Cl)cc1	40.4%	-2.5%	31.7
CNC(=O)C12CC3CC(CC(Cl)(C3)C1)C2	nt	3.6%	34.2
CCn1c(COc2ccccc2Cl)nnc1SCC(=O)Nc1ncccc1C	nt	1.2%	19.3
CCOC(=O)c1cnn2c(N)c(C#N)nnc12	8.8%	5.1%	-116.6*
CCCNC1=C(N(C(C)=O)c2cccc(F)c2)C(=O)c2ccccc2C1=O	nt	-1.1%	-90.0*
SMILES	ALOX15B inhib	12-hLO inh	PNC assembly inh
CCc1c2c(nc3cccc(OC)c13)OC(CC)C2 (stereo unspecified)	-5.7%	-3.9%	nt
CC(C)(C)c1nc2c(Br)cc(Br)cc2c(=O)o1	nt	2.3%	-19.4
COc1ccccc1Cc1noc(COc2cccc(C)c2C)n1	4.3%	-3.3%	-135.3*
CN(C)c1ccc(-c2nc(-n3ccnc3)c3ccccc3n2)cc1	24.6%	nt	nt
CCN(CC)S(=O)(=O)c1cccc(C(=O)N2CC(O)CC2C(=O)OC)c1 (stereo unspecified)	-6.4%	-0.2%	-23.1
C/C(=N\NC(=O)c1cccc(S(=O)(=O)Nc2ccccc2Cl)c1)c1ccco1	nt	0.2%	10.0
CN(C(=O)Cc1noc2ccccc12)c1ccccc1	nt	-4.0%	26.3
CCOc1cc(NC(=S)Nc2cccc(OC)c2)c(OCC)cc1NC(=O)C1CC1	?	?	-106.0*
CCOC(=O)c1c(C)sc2c1N(C(=O)CN1CCOCC1)c1cc(Cl)ccc1S2	15.6%	-1.5%	-22.1
COc1ccc(C)cc1NC(=O)CN(c1ccc(F)cc1)S(C)(=O)=O	5.6%	-4.3%	-94.1*
CCOc1ccccc1OCC(=O)Nc1ccc(S(=O)(=O)N(C)C)cc1	6.9%	-5.9%	-85.6*
O=C(O)C1=CC(O)[C@@H](O)C(O)C1 (stereo partly specified)	0.2%	-3.9%	nt
CCOC(=O)[C@H](CCc1ccccc1)N[C@@H](C)C(=O)N1[C@H](C(=O)O)C[C@H]2CCCC[C@@H]21	3.3%	0.3%	nt
N=c1n(CCN2CCCC2)c2ccccc2n1CC(O)c1ccco1 (stereo unspecified)	55.7%	10.4%	-92.3*
COC(=O)c1ccc(Sc2ccccc2NS(=O)(=O)c2ccc(OC)cc2)nc1	9.4%[11.4 µM]	-1.7%	1.5
C=CCN1c2ccccc2[C@]23C[C@@H](C(=O)OC)N(S(=O)(=O)c4ccc(Br)cc4)C2=NC(C(=O)OC)=C(C(=O)OC)[C@H]13	nt	-2.2%[11.4 µM]	nt

High-throughput results: PubChem, National Center for Advancing Translational Sciences (NCATS)
